# The source made the active and inactive calls. Unless noted, the rule behind the calls is not given here.
# What was measured:
# [1] = tested on: Wnt5a (protein binding on small-molecule microarray); experiment: small molecules binding Wnt5a protein – biophysical, small-molecule microarray, 635/667 nm fluorescence, primary screen (AID 1142); details: 635 nm fluorescence, higher = more signal;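 note: fluorescence read at 667 nm with signal to noise per printed feature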
# [2] = ATP-based viability of Huh7 replicon cells – cell-based, CellTiter-Glo luminescence, basal, 48 h, cytotoxicity control for HCV replication inhibitor project, primary screen (AID 1143); details: higher = more signal, called active from +8 up or from −8 down;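 note: Huh7 hepatoma cells carrying a hepatitis C replication reporter with no stimulus; test concentration not given here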
# [3] = Pseudomonas biofilm growth suppression – PAO1 strain, BacTiter-Glo luminescence, LB-PBS, primary screen (AID 1144); details: P. aeruginosa PAO1 biofilm, 12 h, higher = more signal
# [4] = basal CRE-LacZ reporter activity in PC12 – cell-based, unstimulated, primary screen (AID 1145); details: no forskolin, luminescence, 4.5 h, higher = more signal, called active from +8 up or from −8 down
# [5] = forskolin-driven CRE-LacZ activity in PC12 – cell-based, CRE-LacZ reporter, forskolin-stimulated, primary screen (AID 1146); details: luminescence, 4.5 h, higher = more signal, called active from +8 up or from −8 down;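 note: PC12 cells with 6xCRE LacZ reporter stimulated by forskolin 10 µM; beta-galactosidase reporter signal reflecting CREB driven transcription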
# [6] = molecular target: Streptavidin (Streptomyces avidinii) (UniProt P22629); experiment: compounds binding control protein streptavidin – biophysical, small-molecule microarray, 635/667 nm fluorescence, artefact control for SMM compound annotation, primary screen (AID 1147); details: higher = more signal;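 note: signal reflects streptavidin binding to arrayed compounds as a control protein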
# [7] = probe aInhba binding on compound microarray – biochemical, small-molecule microarray, 635/667 nm fluorescence, primary screen (AID 1148); details: higher = more signal;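 note: score merges 667nm spot fluorescence with signal-to-noise for antibody binding to printed compounds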
# Torsin-1A (Homo sapiens) [8] = molecular target: Torsin-1A (Homo sapiens) (UniProt O14656); experiment: TOR1A wild-type binding on microarray – cell lysate, small-molecule microarray, lysate, 635/667 nm, primary screen (AID 1149); details: COS7 hTOR1A-WT lysate, 635 nm fluorescence, higher = more signal
# Torsin-1A (Homo sapiens) [9] = molecular target: Torsin-1A (Homo sapiens) (UniProt O14656); experiment: torsin A mutant lysate binding on microarrays – cell lysate, small-molecule microarray, COS7 lysate, 635/667 nm fluorescence, primary screen (AID 1150); details: COS7 hTOR1A mutant lysate, 635 nm fluorescence, higher = more signal;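 note: score pools 667 nm emission and signal to noise measuring lysate protein binding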
# [10] = tested on: Sonic hedgehog protein (Shh); experiment: Sonic hedgehog microarray binding compounds – biochemical, small-molecule microarray, 635/667 nm fluorescence, primary screen (AID 1151); details: 635 nm fluorescence, higher = more signal;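 note: Shh protein binding to compounds spotted on small-molecule microarray slides; score combines spot fluorescence intensity with signal-to-noise across triplicate slides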
# [11] = optical density shifts of acrAB sulA E. coli – strain DRC41, OD650, 48 h, E. coli filamentation inducer project, primary screen (AID 1152); details: higher = more signal, called active from +8 up or from −8 down;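 note: E. coli MC1000 strain DRC41 lacking acrAB efflux pump and sulA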
# [12] = probe aLefty1 binding on compound microarray – biochemical, small-molecule microarray, 635/667 nm fluorescence, primary screen (AID 1153); details: higher = more signal;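 note: score merges spot fluorescence with signal-to-noise ratio from the scanned slide images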
# [13] = plasmodial surface anion channel blockers, osmotic lysis – cell-based, P. falciparum Indochina, OD700, 1 h, primary screen (AID 1154); details: P. falciparum Indochina infected RBC osmotic lysis, higher = more signal, called active from +8 up or from −8 down
# [14] = plasmodial surface anion channel blockers, osmotic lysis – cell-based, P. falciparum Indochina, OD700, 2 h, primary screen (AID 1155);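 note: lysis reports solute entry through the parasite surface anion channel PSAC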; details: P. falciparum Indochina infected erythrocytes, higher = more signal, called active from +8 up or from −8 down
# [15] = changes in parasitized red cell lysis, either direction – P. falciparum Indochina, OD700, 3 h, PSAC antagonist project, primary screen (AID 1156); details: P. falciparum-infected erythrocytes, osmotic lysis, higher = more signal, called active from +8 up or from −8 down
# [16] = plasmodial surface anion channel blockers, osmotic lysis – cell-based, P. falciparum Indochina, OD700, 18 h, primary screen (AID 1157); details: P. falciparum Indochina infected erythrocytes, osmotic lysis OD700, 18 h; higher = more signal, called active from +8 up or from −8 down
# [17] = S6 kinase pathway phospho-S6 level changes – cell-based, A549, cytoblot, luminescence, serum-stimulated, primary screen (AID 1158); details: 5 h, higher = more signal;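 note: serum-stimulated A549 lung adenocarcinoma cells; signal is phosphorylated S6 detected by cytoblot immunostaining with HRP secondary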
# [18] = molecular target: NADPH oxidase 2 (Homo sapiens) (UniProt P04839); experiment: compounds shifting NOX2 Amplex Red fluorescence – cell-based, HEK293-NOX2, PMA-stimulated, NOX inhibitor project, primary screen (AID 1159); details: 45 min, higher = more signal, called active from +8 up or from −8 down; note: test concentration not given here
# [19] = molecular target: NADPH oxidase 4 (Homo sapiens) (UniProt Q9NPH5); experiment: compounds shifting NOX4 Amplex Red fluorescence – cell-based, HEK293-NOX4, tetracycline-induced, NOX inhibitor project, primary screen (AID 1160); details: HEK293-NOX4, Amplex Red H2O2 fluorescence, 45 min; higher = more signal, called active from +8 up or from −8 down
# [20] = molecular target: NADPH oxidase 5 (Homo sapiens) (UniProt Q96PH1); experiment: compounds shifting NOX5 Amplex Red fluorescence – cell-based, HEK293-NOX5, NOX inhibitor project, primary screen (AID 1161); details: HEK293-NOX5, ionomycin, 45 min, higher = more signal
# NADPH oxidase 5 (Homo sapiens), sequence (Q96PH1 whole entry, looked up): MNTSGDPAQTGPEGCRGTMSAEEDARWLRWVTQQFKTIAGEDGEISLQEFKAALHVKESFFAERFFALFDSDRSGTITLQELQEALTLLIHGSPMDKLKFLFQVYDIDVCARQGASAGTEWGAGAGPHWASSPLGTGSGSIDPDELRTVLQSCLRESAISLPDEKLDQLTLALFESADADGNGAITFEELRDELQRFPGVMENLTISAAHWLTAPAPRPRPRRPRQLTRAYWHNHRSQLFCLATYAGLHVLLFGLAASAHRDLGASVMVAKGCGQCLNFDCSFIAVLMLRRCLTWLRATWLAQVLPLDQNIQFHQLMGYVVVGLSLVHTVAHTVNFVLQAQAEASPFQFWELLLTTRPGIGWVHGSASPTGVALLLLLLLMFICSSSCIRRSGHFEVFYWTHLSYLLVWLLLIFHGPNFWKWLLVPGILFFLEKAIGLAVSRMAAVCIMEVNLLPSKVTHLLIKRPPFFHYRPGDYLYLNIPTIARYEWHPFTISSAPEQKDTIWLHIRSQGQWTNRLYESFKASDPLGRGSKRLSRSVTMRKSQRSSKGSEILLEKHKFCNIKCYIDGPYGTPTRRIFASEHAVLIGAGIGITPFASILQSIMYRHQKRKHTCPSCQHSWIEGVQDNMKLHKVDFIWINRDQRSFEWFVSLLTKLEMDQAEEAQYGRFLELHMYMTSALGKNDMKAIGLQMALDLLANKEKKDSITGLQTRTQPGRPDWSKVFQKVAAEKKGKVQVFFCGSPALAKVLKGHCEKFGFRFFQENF
# Streptavidin (Streptomyces avidinii), sequence (P22629 whole entry, looked up): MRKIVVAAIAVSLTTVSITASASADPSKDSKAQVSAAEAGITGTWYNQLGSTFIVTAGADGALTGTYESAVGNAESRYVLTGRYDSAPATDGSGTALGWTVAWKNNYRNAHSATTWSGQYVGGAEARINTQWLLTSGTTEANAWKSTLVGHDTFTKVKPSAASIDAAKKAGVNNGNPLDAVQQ
# NADPH oxidase 2 (Homo sapiens), sequence (P04839 whole entry, looked up): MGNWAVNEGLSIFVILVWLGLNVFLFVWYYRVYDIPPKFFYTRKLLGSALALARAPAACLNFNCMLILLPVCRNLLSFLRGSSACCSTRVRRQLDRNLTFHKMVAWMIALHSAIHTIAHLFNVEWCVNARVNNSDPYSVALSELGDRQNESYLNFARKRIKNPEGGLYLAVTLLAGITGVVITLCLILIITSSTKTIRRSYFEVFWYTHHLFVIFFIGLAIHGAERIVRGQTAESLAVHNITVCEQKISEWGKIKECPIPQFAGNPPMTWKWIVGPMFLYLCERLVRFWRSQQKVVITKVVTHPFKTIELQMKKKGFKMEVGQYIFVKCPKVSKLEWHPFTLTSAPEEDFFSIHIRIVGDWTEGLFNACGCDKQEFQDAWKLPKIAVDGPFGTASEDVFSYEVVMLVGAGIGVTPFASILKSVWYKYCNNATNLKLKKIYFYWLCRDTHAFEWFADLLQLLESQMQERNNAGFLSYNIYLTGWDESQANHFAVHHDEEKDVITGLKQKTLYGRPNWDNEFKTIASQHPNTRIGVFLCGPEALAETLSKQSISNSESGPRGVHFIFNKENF
# Torsin-1A (Homo sapiens), sequence (O14656 whole entry, looked up): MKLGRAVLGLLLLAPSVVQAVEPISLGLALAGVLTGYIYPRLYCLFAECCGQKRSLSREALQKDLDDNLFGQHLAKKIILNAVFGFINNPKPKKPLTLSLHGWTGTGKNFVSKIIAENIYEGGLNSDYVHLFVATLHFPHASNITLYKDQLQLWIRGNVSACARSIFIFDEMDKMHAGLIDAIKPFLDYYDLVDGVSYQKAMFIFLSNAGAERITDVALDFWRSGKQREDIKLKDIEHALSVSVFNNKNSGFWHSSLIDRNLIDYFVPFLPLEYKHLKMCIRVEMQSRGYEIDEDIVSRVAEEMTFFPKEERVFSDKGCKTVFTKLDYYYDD
# NADPH oxidase 4 (Homo sapiens), sequence (Q9NPH5 whole entry, looked up): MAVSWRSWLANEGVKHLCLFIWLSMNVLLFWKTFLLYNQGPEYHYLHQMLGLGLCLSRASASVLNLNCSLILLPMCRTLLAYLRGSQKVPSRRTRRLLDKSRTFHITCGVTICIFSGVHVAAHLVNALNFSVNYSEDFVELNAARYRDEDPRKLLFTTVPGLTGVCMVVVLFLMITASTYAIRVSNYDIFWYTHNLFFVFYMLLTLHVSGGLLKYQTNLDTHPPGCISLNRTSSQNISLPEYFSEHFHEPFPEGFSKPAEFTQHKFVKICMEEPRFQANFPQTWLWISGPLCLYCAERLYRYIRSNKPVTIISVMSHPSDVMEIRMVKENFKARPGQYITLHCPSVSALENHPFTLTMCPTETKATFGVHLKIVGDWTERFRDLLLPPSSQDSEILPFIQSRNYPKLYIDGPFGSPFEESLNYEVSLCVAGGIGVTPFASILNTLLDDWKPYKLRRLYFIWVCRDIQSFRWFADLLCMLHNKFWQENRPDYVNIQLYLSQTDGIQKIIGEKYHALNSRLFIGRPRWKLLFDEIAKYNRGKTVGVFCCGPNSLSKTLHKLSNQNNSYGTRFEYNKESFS
Structure (SMILES),composite z-score [1],z-score [2],z-score [3],z-score [4],z-score [5],composite z-score [6],composite z-score [7],composite z-score (Torsin-1A (Homo sapiens) [8]),composite z-score (Torsin-1A (Homo sapiens) [9]),composite z-score [10],z-score [11],composite z-score [12],z-score [13],z-score [14],z-score [15],z-score [16],z-score [17],z-score [18],z-score [19],z-score [20]
NC(=O)NCC#Cc1ccc2c(c1)[C@]1(C(=O)N2)[C@H](C(N)=O)[C@H]2C(=O)O[C@H](c3ccccc3)[C@H](c3ccccc3)N2[C@@H]1c1ccccc1OCCO,0.0902,0.463 (inactive),-0.258 (inactive),0.918 (inactive),-0.447 (inactive),0.28,0.0091,0.247,0.396,1.18,-0.925 (inactive),0.199,2.15 (inactive),0.0353 (inactive),-3.88 (inactive),-0.146 (inactive),-0.128,2.1 (inactive),1 (inactive),0.53
Cc1ccc(N2C(=O)c3ccccc3[C@@H](C(=O)NCC(F)(F)F)[C@@H]2c2ccc(CO)cc2)nc1,0.0023,-0.977 (inactive),0.00438 (inactive),0.791 (inactive),0.495 (inactive),-1.62,0.17,-1.76,-1.78,0.0716,0.734 (inactive),-0.0099,1.32 (inactive),0.422 (inactive),0.827 (inactive),0.38 (inactive),0.189,1.22 (inactive),0.32 (inactive),-0.914
COc1cc(Cc2cc3c(c(CCc4ccccc4)n2)[Si](C(C)C)(C(C)C)OC3)cc(OC)c1OC,-0.179,-1.86 (inactive),-0.554 (inactive),-0.0989 (inactive),0.132 (inactive),0.977,-0.159,0.1,0.0658,0.553,-0.655 (inactive),-0.0501,2.06 (inactive),0.481 (inactive),-0.411 (inactive),-0.232 (inactive),-0.475,-0.195 (inactive),-0.231 (inactive),-2.59
NC(=O)NCC#Cc1ccc2c(c1)[C@]1(C(=O)N2)[C@H](c2ccccc2OCCO)N2[C@H](c3ccccc3)[C@H](c3ccccc3)OC(=O)[C@H]2[C@@H]1C(=O)N1CCN(c2ncccn2)CC1,-0.186,-4.21 (inactive),-0.681 (inactive),-0.0515 (inactive),0.889 (inactive),0.182,-0.0762,0.0759,0.272,0.831,2.11 (inactive),0.445,3.42 (inactive),0.449 (inactive),0.229 (inactive),-1.44 (inactive),2.08,1.09 (inactive),0.958 (inactive),-0.596
CCCC[C@@H]1C[C@H]1[C@@H](NC(=O)c1ccccc1)c1ccccc1C(F)(F)F,0.175,0.0018 (inactive),-0.0632 (inactive),1.73 (inactive),1.17 (inactive),1.84,0.319,-0.113,0.322,-0.654,-0.94 (inactive),0.747,-0.247 (inactive),0.803 (inactive),-0.429 (inactive),0.422 (inactive),0.807,0.566 (inactive),-1.02 (inactive),0.262
CC1CC/C=C\[C@H]2OC34C=CCN(Cn5nnc6ccccc65)C(=O)[C@H]3N(C(C)CO)C(=O)[C@@H]4C2C(=O)O1 (stereo not given in full),-0.501,0.349 (inactive),-0.182 (inactive),-1.03 (inactive),-0.542 (inactive),-0.465,-0.0675,-0.276,-1,-0.362,0.0838 (inactive),-0.204,2.25 (inactive),0.974 (inactive),1.03 (inactive),0.477 (inactive),0.0801,0.963 (inactive),0.173 (inactive),1.79
CN1C(=O)C2C=CC(C(O)c3ccc(N(C)C)cc3)N(Nc3ccc([N+](=O)[O-])cc3[N+](=O)[O-])C2C1=O (stereo not given),0.0988,0.891 (inactive),-0.202 (inactive),1.03 (inactive),0.0229 (inactive),1.51,0.529,0.977,1.56,0.262,-0.692 (inactive),0.719,2.33 (inactive),1.27 (inactive),-0.169 (inactive),1.05 (inactive),-0.444,-0.742 (inactive),-1.39 (inactive),-0.0769
COCCOC(=O)N1C(=O)[C@@]2(c3cc(C#CCCO)ccc31)[C@H](c1ccc(O)cc1)N1[C@H](c3ccccc3)[C@H](c3ccccc3)OC(=O)[C@H]1[C@@H]2C(=O)Nc1nc2ccccc2s1,0.607,-2.49 (inactive),-1.24 (inactive),-1.7 (inactive),-0.0062 (inactive),0.996,-0.0062,-0.0624,0.236,2.03,1.45 (inactive),0.345,2.22 (inactive),1.59 (inactive),0.577 (inactive),1.73 (inactive),0.897,0.928 (inactive),-0.161 (inactive),1.21
CCOC(=O)C1=C[C@@H](c2ccccc2)N(S(=O)(=O)c2ccc(C)cc2)[C@H]1c1ccc(F)cc1,0.0679,-3.77 (inactive),0.449 (inactive),-0.826 (inactive),-0.552 (inactive),0.95,0.225,0.347,0.431,0.488,-1.15 (inactive),0.275,1.66 (inactive),1.42 (inactive),-0.101 (inactive),1 (inactive),-0.217,0.108 (inactive),0.814 (inactive),-0.291
COc1ccc(CCN2C(=O)[C@@]3(c4ccc([N+](=O)[O-])cc4)CC(=O)N(CC45CC6CC(CC(C6)C4)C5)[C@@H]3c3ccc(CO)cc32)cc1,-0.209,-0.252 (inactive),0.655 (inactive),0.155 (inactive),-0.036 (inactive),-0.168,0.333,0.16,0.335,0.483,0.683 (inactive),0.585,1.39 (inactive),0.77 (inactive),0.393 (inactive),0.427 (inactive),-0.385,-0.447 (inactive),-0.968 (inactive),1.43
CC(C)[C@H]1NC(=O)[C@@]23C(=O)N[C@@H](Cc4ccccc4)C2[C@H](C)[C@@]2(C)O[C@H]2C3/C=C/C/C=C\CNC(=O)[C@H](C)NC1=O (stereo not given in full),-0.438,-0.131 (inactive),0.0406 (inactive),0.306 (inactive),0.289 (inactive),-1.07,-0.151,-0.96,0.237,0.203,-0.629 (inactive),-0.381,3.36 (inactive),0.538 (inactive),0.386 (inactive),0.01 (inactive),-0.221,0.813 (inactive),-0.833 (inactive),0.137
O=C/C=C/c1ccccc1Cl,-0.159,-0.724 (inactive),-0.904 (inactive),-0.0243 (inactive),-0.468 (inactive),0.143,0.0705,-0.342,0.081,-0.0129,2.11 (inactive),-0.191,0.159 (inactive),0.282 (inactive),-2.03 (inactive),0.206 (inactive),1.11,-0.129 (inactive),-0.729 (inactive),1.38
NC(=O)[C@H]1[C@@H]2C(=O)O[C@@H](c3ccccc3)[C@@H](c3ccccc3)N2[C@@H](c2ccc(O)cc2)[C@]12C(=O)Nc1ccc(C#CCCO)cc12,-0.183,0.134 (inactive),-0.453 (inactive),-0.258 (inactive),0.278 (inactive),-1.57,-0.0044,-1.39,0.806,0.35,-0.331 (inactive),-0.0559,5.17 (inactive),0.92 (inactive),0.696 (inactive),0.442 (inactive),-0.289,0.482 (inactive),-0.661 (inactive),0.563
COc1ccc([Si](C)(C)[C@@H]2[C@@H](CCO)O[C@]3(C(=O)N(Cc4ccc(NC(=O)[C@H](C)O)cc4)c4ccccc43)[C@H]2C)cc1,0.186,-8.04 (active),-0.261 (inactive),18.4 (active),-1.12 (inactive),0.458,-0.0471,0.504,0.392,0.599,1.12 (inactive),0.0378,31.4 (active),27.1 (active),1.58 (inactive),2.46 (inactive),0.597,0.535 (inactive),1.26 (inactive),0.648
COC(=O)C(CC#Cc1ccc2c(c1)[C@]1(C(=O)N2)[C@H](C(=O)N2CCCCCCC2)[C@H]2C(=O)O[C@H](c3ccccc3)[C@H](c3ccccc3)N2[C@@H]1c1ccc(O)cc1)C(=O)OC,-0.593,-4.23 (inactive),0.144 (inactive),0.0736 (inactive),-0.928 (inactive),-1.01,0.539,-0.998,-0.529,-0.657,0.752 (inactive),0.297,0.561 (inactive),-0.312 (inactive),-0.221 (inactive),-1.18 (inactive),1.28,0.455 (inactive),0.264 (inactive),0.147
COc1ccc(NN2C(C(O)c3cc(OC)c(OC)c(OC)c3)C=CC3C(=O)N(C4CCCCC4)C(=O)C32)cc1 (stereo not given),0.866,-1.6 (inactive),-0.272 (inactive),0.285 (inactive),0.907 (inactive),1.14,0.294,-0.125,0.236,0.377,-0.413 (inactive),0.06,11.5 (active),1.74 (inactive),0.752 (inactive),0.558 (inactive),-0.241,-1.55 (inactive),-1.85 (inactive),-2.67

# From PubChem BioAssay
